Inconclusive results are not listed. The source made the active and inactive calls. The call rests on the fitted dose curve; in most records, active means well fitted inhibition curve with a large enough effect; inconclusive means small, poorly fitted or top-dose-only effect; inactive means flat fitted curve, though single readings scatter.
What was measured:
Experiment in all cases: qHTS profiling for inhibitors of Plasmodium falciparum proliferation (AID 504749); further: nearly all actives have a fitted effect of over 60% in size
Details in all cases: P. falciparum in erythrocytes, SYBR Green DNA, 72 h; series mostly up to 12.8 µM
C2A = system: C2A
Outline: (§1)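 Readout was DNA-dye fluorescence from lysed cultures, ex 485/em 535 nm. Parasitized red cells had grown 72 h with compound; data scaled between 0.29 uM artemisinin and DMSO wells and corrected using vehicle-only plates.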

CP185 = system: CP185
Outline: as §1

CP211 = system: CP211
Outline: as §1

CP217 = system: CP217
Outline: as §1

CP250 = system: CP250
Outline: as §1

CP252 = system: CP252
Outline: as §1

CP256 = system: CP256
Outline: as §1

CP291 = system: CP291
Outline: as §1

CP305 = system: CP305
Outline: as §1

CP325 = system: CP325
Outline: as §1

CP329 = system: CP329
Outline: as §1

CP335 = system: CP335
Outline: as §1

Dd2 = system: Dd2
Outline: as §1

ECU = system: ECU
Outline: as §1

HB3 = system: HB3
Outline: as §1

N140 = system: N140
Outline: as §1

PC15 = system: PC15
Outline: as §1

PC49 = system: PC49
Outline: as §1

SC27B = system: SC27B
Outline: as §1

TAB113 = system: TAB113
Outline: as §1

Measured: Potency

CCN1C(=O)N[C@@H](c2ccccc2)C1=O
inactive: C2A | CP185 | CP211 | CP217 | CP250 | CP252 | CP256 | CP291 | CP305 | CP325 | CP329 | CP335 | Dd2 | ECU | HB3 | N140 | PC15 | PC49 | SC27B | TAB113

O=C(O)/C=C\c1ccc(Cn2ccnc2)cc1
inactive: C2A | CP185 | CP211 | CP217 | CP250 | CP252 | CP256 | CP291 | CP305 | CP325 | CP329 | CP335 | Dd2 | ECU | HB3 | N140 | PC15 | PC49 | SC27B | TAB113

CC1(C)Oc2ccc(C#N)cc2[C@H](N2CCCC2=O)[C@H]1O
inactive: C2A | CP185 | CP211 | CP217 | CP250 | CP252 | CP256 | CP291 | CP305 | CP325 | CP329 | CP335 | Dd2 | ECU | HB3 | N140 | PC15 | PC49 | SC27B | TAB113

C[N+]1(C)CCC[C@@H](OC(=O)C(O)(c2ccccc2)c2ccccc2)C1
inactive: C2A | CP185 | CP211 | CP217 | CP250 | CP252 | CP256 | CP291 | CP305 | CP325 | CP329 | CP335 | Dd2 | ECU | HB3 | N140 | PC15 | PC49 | SC27B | TAB113

COc1c(O)cc2c(c1O)[C@@H]1O[C@@H](CO)[C@@H](O)[C@@H](O)[C@@H]1OC2=O
inactive: C2A | CP185 | CP211 | CP217 | CP250 | CP252 | CP256 | CP291 | CP305 | CP325 | CP329 | CP335 | Dd2 | ECU | HB3 | N140 | PC15 | PC49 | SC27B | TAB113

CC1(C)O[C@@H]2C[C@H]3[C@H]4C[C@H](F)C5=CC(=O)C=C[C@@]5(C)[C@@H]4[C@H](O)C[C@]3(C)[C@]2(C(=O)CO)O1
inactive: C2A | CP185 | CP211 | CP217 | CP250 | CP252 | CP256 | CP291 | CP305 | CP325 | CP329 | CP335 | Dd2 | ECU | HB3 | N140 | PC15 | PC49 | SC27B | TAB113

CN[C@@H](CC(C)C)C(=O)N[C@@H]1C(=O)N[C@H](CC(N)=O)C(=O)N[C@@H]2C(=O)N[C@H]3C(=O)N[C@H](C(=O)N[C@H](C(=O)O)c4cc(O)cc(O)c4-c4cc3ccc4O)[C@H](O)c3ccc(c(Cl)c3)Oc3cc2cc(c3O[C@H]2O[C@@H](CO)[C@@H](O)[C@@H](O)[C@@H]2O[C@@H]2C[C@](C)(N)[C@H](O)[C@H](C)O2)Oc2ccc(cc2Cl)[C@@H]1O
inactive: C2A | CP185 | CP211 | CP217 | CP250 | CP252 | CP256 | CP291 | CP305 | CP325 | CP329 | CP335 | Dd2 | ECU | HB3 | N140 | PC15 | PC49 | SC27B | TAB113

O=C(Cc1cccs1)NC1C(=O)N2C(C(=O)[O-])=C(C[n+]3ccccc3)CSC12 (centres undefined)
inactive: C2A | CP185 | CP211 | CP217 | CP250 | CP252 | CP256 | CP291 | CP305 | CP325 | CP329 | CP335 | Dd2 | ECU | HB3 | N140 | PC15 | PC49 | SC27B | TAB113

O=c1[nH]cnc2c1ncn2C1OC(CO)C(O)C1O (centres undefined)
inactive: C2A | CP185 | CP211 | CP217 | CP250 | CP252 | CP256 | CP291 | CP305 | CP325 | CP329 | CP335 | Dd2 | ECU | HB3 | PC15 | PC49 | SC27B | TAB113

CO/N=C(/C(=O)NC1C(=O)N2C(C(=O)O)=C(CSc3nc(=O)c(O)nn3C)CSC12)c1csc(N)n1 (centres undefined)
inactive: C2A | CP185 | CP211 | CP217 | CP250 | CP252 | CP256 | CP291 | CP305 | CP325 | CP329 | CP335 | Dd2 | ECU | HB3 | N140 | PC15 | PC49 | SC27B | TAB113
